High-throughput results from PubChem.
SENP6 inh – blocks the human protease SENP6; Q9GZR1; Recombinant SENP6 catalytic domain, aminoluciferin luminescence; inhibition, % at 10 µM; AID 2599; 1.8% of 330,000 active;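 active means inhibition above about 50% at the single tested dose, limit read from the data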;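 further: plate controls were DMSO wells with enzyme for no effect and DMSO wells lacking enzyme for full effect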
Target sequence (Q9GZR1 628-1112 limits assumed): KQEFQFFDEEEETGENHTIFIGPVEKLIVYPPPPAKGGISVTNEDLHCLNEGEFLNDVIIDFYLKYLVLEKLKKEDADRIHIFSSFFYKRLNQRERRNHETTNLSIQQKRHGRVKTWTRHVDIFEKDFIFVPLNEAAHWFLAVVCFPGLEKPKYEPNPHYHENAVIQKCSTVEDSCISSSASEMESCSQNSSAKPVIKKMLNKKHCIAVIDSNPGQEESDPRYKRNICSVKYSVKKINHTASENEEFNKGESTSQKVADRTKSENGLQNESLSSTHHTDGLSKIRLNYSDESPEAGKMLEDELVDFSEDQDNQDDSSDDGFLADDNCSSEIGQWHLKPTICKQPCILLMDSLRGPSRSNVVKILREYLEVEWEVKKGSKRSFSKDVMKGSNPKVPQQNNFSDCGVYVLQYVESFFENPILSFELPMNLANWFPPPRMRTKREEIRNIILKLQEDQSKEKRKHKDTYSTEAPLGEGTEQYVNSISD
C8 TRAIL sens – caspase-8 TRAIL sensitization. NB7+C8 cells + TRAIL, ATPlite viability luminescence. inhibition (viability loss, TRAIL sensitization), % at 10 µM. 1% of 360,000 active;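 active means compounds causing at least 50% loss of cell viability in the single-dose screen, relative to plate controls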
SENP8 block-1 – inhibitors of human SENP8 protease; AID 2540; purified SENP8, Z-RLRGG-aminoluciferin cleavage, luminescence; inhibition, % at 10 µM; 1.2% of 330,000 active; in the data active means inhibition above about 50%
SENP8 block-2 – SENP8 (human) protease inhibition; AID 602440; recombinant SENP8, Nedd8 substrate fluorescence; inhibition, % at 20 µM; 0.64% of 360,000 active; Q96LD8; in the data active means inhibition mostly above about 40%, no sharp cut-off; inactive means mostly below about 27%
SENP7 inh – inhibitors of human SENP7 protease | inhibition, % at 5 µM | Q9BQF6 | 1.5% of 330,000 active | recombinant SENP7, Z-RLRGG-aminoluciferin luminescence, 40 min;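 active means inhibition above about 50% at the single test dose, limit read from the data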;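 further: plate controls were DMSO with enzyme for no effect and no enzyme buffer wells for full effect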
PPC-1+TRAIL kill – PPC-1 cancer cell killing with TRAIL present | PPC-1 cells + TRAIL, ATPLite viability luminescence | cell killing (% activity), % at 4 µM or 5 µM | 0.41% of 220,000 active;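 active means cell killing above 50% in the first pass at 4 µM, then a duplicate retest at 5 µM averaging 50% or more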;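 further: plate controls were cells with TRAIL plus DMSO for no effect and medium-only wells lacking cells for full effect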
SENP8 conf – confirmation of human SENP8 protease inhibitors | shares compounds with SENP7 inh | Recombinant SENP8, Z-RLRGG-aminoluciferin luminescence, 60 min | inhibition, % at 12.5 µM | 40% of 6,200 active;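 active means mean inhibition across replicates above about 50%, limit read from the data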
SENP6 confirm – confirmation of human SENP6 protease inhibitors; shares compounds with SENP7 inh; recombinant SENP6, Z-RLRGG-aminoluciferin luminescence; inhibition, % at 12.5 µM; 58% of 6,200 active; AID 488915
SENP7 conf – confirmation of human SENP7 protease inhibitors; shares compounds with SENP7 inh; recombinant SENP7, Z-RLRGG-aminoluciferin luminescence, 40 min; inhibition, % at 12.5 µM; 69% of 6,200 active; AID 488917
Casp3 select – selectivity test for SENP inhibitors: human caspase-3 inhibition. shares compounds with SENP7 inh. purified caspase-3, Z-DEVD-aminoluciferin luminescence, 60 min. inhibition, % at 12.5 µM. 60% of 6,200 active. AID 488918;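 active means mean inhibition above about 50%, limit read from the data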;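 further: plate controls were enzyme with DMSO for no effect and wells without caspase-3 for full effect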
Luc interf – luminescence interference (SENP counter-screen); Pre-incubated SENP8/Z-RLRGG-aminoluciferin, luciferase luminescence interference; inhibition, % at 12.5 µM; AID 488919; shares compounds with SENP7 inh; 39% of 6,200 active;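 active means mean inhibition above about 50% when retested at one dose, limit read from the data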;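 further: plate controls were DMSO wells with completed reaction for no effect and substrate without enzyme for full effect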
* marks the source's active call; other numbers are inactive results; . = no result given. A selection: hits, their analogues and other compounds. The true share with any hit is near 3%.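 How the source made its calls, unless noted: active means mean inhibition above about 50% in the one-dose retest (limit read from the data); inactive means the rest.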

SMILES | SENP6 inh | C8 TRAIL sens | SENP8 block-1 | SENP8 block-2 | SENP7 inh | PPC-1+TRAIL kill | SENP8 conf | SENP6 confirm | SENP7 conf | Casp3 select | Luc interf
COCCC(=O)N1CCCC(C(=O)c2ccc(C(F)(F)F)cc2)C1 (centres undefined) | 24 | -2 | -5 | -3 | -5 | . | . | . | . | . | .
CCOc1ccc(-n2c(=S)sc3c(=O)n(-c4ccc(F)cc4)c(SCC(=O)O)nc32)cc1 | -14 | -14 | -4 | 22 | -10 | . | . | . | . | . | .
COc1ccc(C=C2SC(=S)N(CCCC(=O)Nc3ccc(C(=O)O)c(O)c3)C2=O)cc1OC | . | 2 | . | 17 | . | . | . | . | . | . | .
CC(C(=O)N(C)c1ccccc1)N1CCN(C(=O)c2ccccc2)CC1 (centres undefined) | -34 | -1 | -10 | 8 | -5 | . | . | . | . | . | .
O=C(O)c1ccc(-c2noc(-c3cccc(C(F)(F)F)c3)n2)cc1 | 58* | -10 | 41 | 13 | 4 | . | 54* | 56* | 80* | 56* | 54*
COc1ccccc1-c1coc2cc(O)cc(O)c2c1=O | -18 | -9 | -3 | 17 | 0 | -5 | . | . | . | . | .
COc1ccc(S(=O)(=O)N2CCOCC2)cc1NC(=O)COC(=O)c1[nH]c(C)c(C(C)=O)c1C | 7 | 12 | -8 | -2 | -2 | . | . | . | . | . | .
Cn1cccc1/C=C1\Cc2ccccc2C1=O | -8 | 16 | 92* | -256 | 93* | -2 | 66* | 91* | 99* | 93* | 36
C/C(=N\NC(=O)c1ccco1)c1ccc(-c2ccccc2)cc1 | 67* | 15 | 55* | 12 | 85* | . | 8 | 34 | 45 | 37 | 16
c1ccc(CCNc2nc(-c3ccccn3)cs2)cc1 | 52* | -3 | 29 | -6 | 43 | 11 | 2 | -2 | -2 | 4 | 12
Cc1cc(C(=O)Nc2ccc3ccccc3c2)c(C)o1 | 84* | 41 | 73* | -20 | 69* | . | 84* | 84* | 96* | 66* | 68*
O=C(OC1CC2CC1[C@H]1CCCCN1C2=O)N1CCC(c2ccccc2)CC1 (some centres undefined) | . | 0 | . | 17 | . | . | . | . | . | . | .
CCC(=O)c1cc(F)c(N2CCN(S(=O)(=O)c3ccccc3)CC2)cc1C | -1 | 0 | -8 | 6 | 52* | -12 | 8 | 12 | 10 | 4 | 0
CC(=O)Nc1ccc(N2CCN(C(=O)c3cccs3)CC2)cc1 | 9 | -15 | 2 | 25 | -7 | -2 | . | . | . | . | .
COc1ccc(C(=O)O/N=C(\N)c2ccccn2)cc1 | 97* | 92* | 96* | 14 | 101* | . | 99* | 100* | 104* | 99* | 97*
CCSC(=O)N1c2ccc(OC)cc2C=CC1C#N (centres undefined) | . | 5 | . | -368 | . | . | . | . | . | . | .
COc1ccc(CCNC(=O)CN2C(=O)NC(C)(c3ccc([N+](=O)[O-])cc3)C2=O)cc1 (centres undefined) | 3 | -3 | 0 | 2 | 0 | -7 | . | . | . | . | .
c1c2c(cc3sc(N4CCOCC4)nc13)OCO2 | 60* | 21 | 76* | -2 | 89* | 38 | 85* | 86* | 99* | 95* | 88*
Cc1ccccc1N=Nc1c(C)[nH]n(C(N)=S)c1=O | 82* | -6 | 60* | 8 | 40 | 8 | 2 | 34 | 37 | 49 | 10
CCOC(=O)c1c(CC(C)C)csc1NC(=O)c1ccccc1C(=O)O | -13 | 12 | -5 | -40 | 6 | 5 | . | . | . | . | .
O=C1CCCN1CCCNS(=O)(=O)c1ccc(F)c(F)c1 | -1 | -9 | 3 | 12 | -3 | . | . | . | . | . | .
O=C(NCc1cccnc1)c1cc(C2CCCN(S(=O)(=O)c3cccc4cccnc34)C2)on1 (centres undefined) | . | 13 | . | 5 | . | . | . | . | . | . | .
